Five substances from paper PMC6579518 can be followed below.

In assay [1] the target is Pumilio homology domain family member 6 (UniProt Q04373). The experiment in a line: cross-link between two proteins; cross-linking mass spectrometry.
In the next assay the target is UPF0642 protein YBL028C (UniProt P38202). The description is as above.
The target in assay [2] is WD repeat-containing protein JIP5 (UniProt Q06214). The assay is described as above.
The target in assay [3] is U3 small nucleolar RNA-associated protein 22 (UniProt P53254). In words: cross-link between two proteins; affinity purification or IP with mass spectrometry; cross-linking mass spectrometry.
Sequence of U3 small nucleolar RNA-associated protein 22 (P53254 whole entry): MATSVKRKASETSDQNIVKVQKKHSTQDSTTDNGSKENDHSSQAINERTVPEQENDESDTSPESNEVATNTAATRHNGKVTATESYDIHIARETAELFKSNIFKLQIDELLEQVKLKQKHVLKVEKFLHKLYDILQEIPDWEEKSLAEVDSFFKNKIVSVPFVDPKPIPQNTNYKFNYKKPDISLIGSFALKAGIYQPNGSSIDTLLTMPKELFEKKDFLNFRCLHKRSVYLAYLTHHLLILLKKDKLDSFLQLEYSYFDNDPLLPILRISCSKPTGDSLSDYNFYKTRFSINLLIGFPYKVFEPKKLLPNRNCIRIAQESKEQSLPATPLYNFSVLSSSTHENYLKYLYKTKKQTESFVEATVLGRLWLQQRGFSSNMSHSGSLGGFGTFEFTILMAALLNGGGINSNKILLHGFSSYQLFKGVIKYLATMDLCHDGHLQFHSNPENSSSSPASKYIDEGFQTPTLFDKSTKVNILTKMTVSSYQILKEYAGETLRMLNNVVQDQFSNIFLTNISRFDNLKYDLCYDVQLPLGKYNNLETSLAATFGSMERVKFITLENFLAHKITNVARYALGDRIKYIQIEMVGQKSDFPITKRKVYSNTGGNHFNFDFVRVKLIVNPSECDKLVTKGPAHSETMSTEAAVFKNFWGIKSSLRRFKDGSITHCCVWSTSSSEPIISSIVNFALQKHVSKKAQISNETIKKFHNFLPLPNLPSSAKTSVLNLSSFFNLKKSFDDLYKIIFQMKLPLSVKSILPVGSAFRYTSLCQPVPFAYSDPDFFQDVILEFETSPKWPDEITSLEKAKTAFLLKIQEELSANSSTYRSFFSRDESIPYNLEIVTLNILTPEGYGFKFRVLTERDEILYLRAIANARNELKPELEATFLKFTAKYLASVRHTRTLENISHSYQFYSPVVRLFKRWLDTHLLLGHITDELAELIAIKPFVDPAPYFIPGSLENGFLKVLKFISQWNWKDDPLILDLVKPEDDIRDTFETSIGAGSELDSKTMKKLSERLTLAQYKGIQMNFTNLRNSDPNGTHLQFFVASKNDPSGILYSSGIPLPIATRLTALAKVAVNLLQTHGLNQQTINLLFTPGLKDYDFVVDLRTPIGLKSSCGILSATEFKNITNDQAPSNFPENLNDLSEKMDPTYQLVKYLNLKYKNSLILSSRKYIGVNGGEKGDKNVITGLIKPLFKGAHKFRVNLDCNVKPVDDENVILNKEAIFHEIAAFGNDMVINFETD

Sequence of UPF0642 protein YBL028C (P38202 whole entry): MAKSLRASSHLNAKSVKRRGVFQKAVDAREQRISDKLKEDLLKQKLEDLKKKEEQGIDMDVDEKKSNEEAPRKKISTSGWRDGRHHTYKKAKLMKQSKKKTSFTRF
Sequence of Large ribosomal subunit protein uL5A, P0C0W9 (P0C0W9 whole entry): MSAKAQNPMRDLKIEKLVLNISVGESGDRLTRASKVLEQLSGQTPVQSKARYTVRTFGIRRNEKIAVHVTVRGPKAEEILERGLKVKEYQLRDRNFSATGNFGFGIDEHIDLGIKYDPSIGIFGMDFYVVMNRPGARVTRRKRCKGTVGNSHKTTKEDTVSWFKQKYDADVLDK
Sequence of Pumilio homology domain family member 6 (Q04373 whole entry, the tested form may be a part): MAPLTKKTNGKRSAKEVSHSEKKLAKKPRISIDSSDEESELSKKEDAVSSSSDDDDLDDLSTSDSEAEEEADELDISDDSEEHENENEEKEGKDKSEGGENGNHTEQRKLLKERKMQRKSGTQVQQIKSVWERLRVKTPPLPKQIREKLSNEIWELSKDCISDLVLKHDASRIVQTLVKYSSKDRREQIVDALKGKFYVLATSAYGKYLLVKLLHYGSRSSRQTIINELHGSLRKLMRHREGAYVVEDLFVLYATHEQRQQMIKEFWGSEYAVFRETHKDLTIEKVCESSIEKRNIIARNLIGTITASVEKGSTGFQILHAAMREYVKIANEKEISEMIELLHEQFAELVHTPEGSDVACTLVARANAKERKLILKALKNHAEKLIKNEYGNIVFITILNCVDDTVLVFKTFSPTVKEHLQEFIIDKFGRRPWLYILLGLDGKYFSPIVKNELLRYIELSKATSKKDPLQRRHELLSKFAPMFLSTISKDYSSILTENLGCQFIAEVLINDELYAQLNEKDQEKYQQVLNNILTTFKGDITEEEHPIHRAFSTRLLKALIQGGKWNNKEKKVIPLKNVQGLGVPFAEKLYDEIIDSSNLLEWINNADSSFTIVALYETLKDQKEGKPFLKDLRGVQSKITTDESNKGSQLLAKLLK
Sequence of Large ribosomal subunit protein uL1A, P0CX43 (P0CX43 whole entry): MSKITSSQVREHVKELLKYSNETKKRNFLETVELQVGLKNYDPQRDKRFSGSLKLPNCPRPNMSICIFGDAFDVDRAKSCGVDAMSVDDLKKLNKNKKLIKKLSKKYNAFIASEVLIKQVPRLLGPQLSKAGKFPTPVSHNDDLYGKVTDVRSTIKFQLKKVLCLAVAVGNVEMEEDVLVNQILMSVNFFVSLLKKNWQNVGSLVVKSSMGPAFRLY
Sequence of WD repeat-containing protein JIP5 (Q06214 whole entry): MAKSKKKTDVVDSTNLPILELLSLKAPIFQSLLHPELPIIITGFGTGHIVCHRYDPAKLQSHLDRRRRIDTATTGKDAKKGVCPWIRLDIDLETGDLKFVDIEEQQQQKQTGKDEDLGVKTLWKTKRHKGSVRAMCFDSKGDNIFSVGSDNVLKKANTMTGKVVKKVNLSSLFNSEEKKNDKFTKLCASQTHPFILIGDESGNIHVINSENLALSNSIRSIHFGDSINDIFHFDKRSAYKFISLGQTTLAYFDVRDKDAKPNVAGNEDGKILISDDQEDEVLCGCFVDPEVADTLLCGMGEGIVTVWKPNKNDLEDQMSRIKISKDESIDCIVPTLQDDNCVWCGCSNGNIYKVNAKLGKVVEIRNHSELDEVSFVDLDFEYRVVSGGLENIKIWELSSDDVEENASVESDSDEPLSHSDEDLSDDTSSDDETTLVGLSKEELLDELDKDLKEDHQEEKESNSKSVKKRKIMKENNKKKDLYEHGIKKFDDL
Sequence of Heat shock protein SSA1, P10591 (P10591 whole entry): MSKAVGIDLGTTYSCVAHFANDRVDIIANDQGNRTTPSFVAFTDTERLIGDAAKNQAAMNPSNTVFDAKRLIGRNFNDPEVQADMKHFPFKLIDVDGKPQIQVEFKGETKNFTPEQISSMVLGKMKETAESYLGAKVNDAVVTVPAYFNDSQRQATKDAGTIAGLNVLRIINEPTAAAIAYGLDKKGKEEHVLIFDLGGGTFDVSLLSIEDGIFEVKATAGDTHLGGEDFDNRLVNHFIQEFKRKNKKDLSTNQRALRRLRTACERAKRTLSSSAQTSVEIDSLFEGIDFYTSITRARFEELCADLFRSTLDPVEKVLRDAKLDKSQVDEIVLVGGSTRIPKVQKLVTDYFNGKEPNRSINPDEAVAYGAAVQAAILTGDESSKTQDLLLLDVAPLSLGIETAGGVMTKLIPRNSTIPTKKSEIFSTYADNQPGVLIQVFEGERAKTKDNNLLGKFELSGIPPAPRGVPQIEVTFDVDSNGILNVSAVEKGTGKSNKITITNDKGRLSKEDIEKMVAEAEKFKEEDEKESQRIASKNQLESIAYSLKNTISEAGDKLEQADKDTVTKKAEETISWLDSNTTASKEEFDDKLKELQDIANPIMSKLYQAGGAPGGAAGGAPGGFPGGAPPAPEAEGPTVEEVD
Sequence of Large ribosomal subunit protein uL3, P14126 (P14126 whole entry): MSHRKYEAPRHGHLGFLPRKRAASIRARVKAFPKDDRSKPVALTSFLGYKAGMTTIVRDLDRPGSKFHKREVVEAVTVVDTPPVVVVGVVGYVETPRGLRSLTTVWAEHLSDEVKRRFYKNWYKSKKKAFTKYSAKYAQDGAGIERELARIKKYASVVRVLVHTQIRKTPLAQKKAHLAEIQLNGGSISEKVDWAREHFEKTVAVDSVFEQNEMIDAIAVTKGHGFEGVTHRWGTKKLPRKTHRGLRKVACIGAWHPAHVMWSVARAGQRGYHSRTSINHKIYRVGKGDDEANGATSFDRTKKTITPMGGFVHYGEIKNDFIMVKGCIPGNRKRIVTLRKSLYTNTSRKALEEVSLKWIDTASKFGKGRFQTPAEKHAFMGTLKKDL

As to “Large ribosomal subunit protein uL5A, P0C0W9”, in assay [1], the “listed as a hit” value is given as “yes”.
“Large ribosomal subunit protein uL3, P14126”: in the assay with UPF0642 protein YBL028C, the “listed as a hit” value was “yes”.
As for “Large ribosomal subunit protein uL6A, P05738”, the “listed as a hit” value in the assay with UPF0642 protein YBL028C is “yes”.
As to “Large ribosomal subunit protein uL1A, P0CX43”, in assay [2], the “listed as a hit” value is “yes”.
Regarding Heat shock protein SSA1, P10591, in assay [3], the “listed as a hit” value is “yes”.
